ELG1 DNA repair: inhibitors of ELG1-dependent DNA repair in HEK293T cells; Potency, µM (top dose mostly 46.1 µM), for the others: at the top dose activity change, negative = inhibition, actives largely listed as inhibitors; HEK293T ELG1-luciferase reporter, luminescence, 16 h; DNA damage induced by 5-fluorouridine; 2.3% of 330,000 active; also: % is scaled to controls: 0 for no effect and ±100 for the full control effect; nearly all actives have a fitted effect of over 55% in size
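DMSO vehicle served as the neutral condition. Each well held 2,000 cells given 5-fluorouridine plus compound; after 16 hr at 37 °C/5% CO2, ONE-Glo was added and luciferase measured 30 min later.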
Nrf2 block: inhibitors of Nrf2 signaling; A549 ARE-Fluc reporter, luciferase luminescence, 18-24 h; 2.1% of 360,000 active; Potency, µM (top dose mostly 46 µM), without a hit: top-dose activity change, negative = inhibition, most hits filed as inhibitors; also: % is scaled to controls: 0 for no effect and ±100 for the full control effect; nearly all actives have a fitted effect of over 60% in size
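Nrf2 function is reported as luminescence of an ARE-controlled luciferase in A549 cells. Compounds were tested at several concentrations, and a CellTiter-Fluor read on the same wells flagged cytotoxicity.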
A549 tox: kills or reduces viability of A549 cells in Nrf2 counter-screen | A549 ARE-Fluc cells, CellTiter-Fluor viability, 18-24 h | Potency, µM (doses to about 46 µM), without a hit: at the top dose activity change, negative = cytotoxicity, most hits filed as inhibitors | 0.16% of 390,000 active | AID 504648; also: % is scaled to controls: 0 for no effect and ±100 for the full control effect
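A549 ARE_Fluc cells in 5% FBS OPTI-MEM were exposed to compounds in concentration-response for 18-24 h at 37 deg C. Viability was read by CellTiter-Fluor fluorescence (Ex 405/Em 525) after 30 min, before the luciferase read.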
Nrf2 ARE act: activates Nrf2 signaling. AREc32 ARE-luciferase reporter (MCF7-derived line), luminescence, 24 h. Potency, µM (highest dose often 46.1 µM), inactives show at the highest dose activation, usual class: activators. 0.31% of 410,000 active. AID 624171; also: % of control where 0% means no effect; nearly all actives have a fitted effect of over 65% in size
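AREc32 cells carrying an ARE-driven firefly luciferase reporter were seeded at 1000 cells/well in OPTI-MEM with 5% FBS, then exposed to compound for 24 hr at 37 deg C. Luminescence was read with Steady-Glo after 30 min at RT.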
Active calls of the source: *; ? = inconclusive; . = no result shown; [ ] = dose if it differs, or a comment. An excerpt weighted towards active compounds, which were near 3.7% of everything screened. Calls follow the shape of the dose curve; as a rule, active = well fitted curve in the direction sought with a large enough effect; inconclusive = small, poorly fitted or top-dose-only effect, or another doubt; inactive = no such curve, though single readings can be large; an effect the other way counts as inactive or inconclusive. Potency is read from the fitted curve at half-maximal effect.

SMILES | ELG1 DNA repair | Nrf2 block | A549 tox | Nrf2 ARE act
C=Cc1ccc(Cn2c(C)c(C(=O)NCc3cccc(C)c3)sc2=O)cc1 | . | . | . | 3%
CN(C)c1ccc(C(C(=O)NCC2CCCO2)N(C(=O)c2snc(C(N)=O)c2N)c2ccccc2)cc1 (stereo not drawn) | ? | -13% | -4% | 0%
Cc1cccc(C)c1NC(=O)c1cc(S(=O)(=O)N2CCc3ccccc32)cn1C | 27% | 6% | 6% | -1%
O=C(Nc1ccc(Br)cc1)c1cccc(-n2cnnn2)c1 | ? | -15% | -6% | 2%
O=C(NNC(=S)NC(=O)c1ccc(Br)cc1)c1ccc([N+](=O)[O-])cc1 | 0% | 21µM* | -2% | 3%
CCOC(=O)C1=C(c2ccccc2)N=c2s/c(=C\c3ccc(O)cc3)c(=O)n2C1c1cccs1 (stereo not drawn) | ? | 16µM* | ? | -1%
Nc1c(C(=O)NCc2ccco2)c2nc3ccccc3nc2n1CCc1ccccc1 | ? | ? | 5% | 1%
CCOC(=O)c1[nH]c2ccc(OC)cc2c1NC(=S)N1CCN(c2cccc(C)c2C)CC1 | 13µM* | ? | -10% | 6%
Cc1ccc(C(C(=O)NC2CCCCC2)N(C)Cc2ccccc2)cc1 (stereo not drawn) | . | -4%[9.27 µM] | 2% | 0%
O=C1CC(O)(C(F)(F)F)Oc2c1ccc1ccccc21 (stereo not drawn) | 12% | -21% | ? | 6%
C=CCOc1ccc(Cl)cc1-c1noc(-c2csc([C@H]3C[C@H](O)[C@@H](CO)O3)n2)n1 | . | . | . | 7%
Cc1ccc(-n2nc3c(=O)n(C(C)C(=O)NCc4ccco4)nc(C)c3c2C)cc1 (stereo not drawn) | -5% | -2% | 8% | 4%
Cc1ccc2nc3c(cc(C#N)c(=N)n3Cc3cccnc3)c(=O)n2c1 | 12% | . | . | .
CC12C=CC(=O)C=C1C(F)CC1C3CCC(O)(C(=O)CO)C3(C)CC(O)C12F (stereo not drawn) | . | 0.0052µM* | -3% | -1%
Oc1ccc(C[C@H]2CNC(=S)N2CC2CCCN2C[C@H](Cc2ccc(O)cc2)N2C[C@H](Cc3ccccc3)N(CCc3ccccc3)C2=S)cc1 (stereo partly drawn) | . | 21µM* | -14% | 1%
CC(=O)N1CCN(c2ccc(NC(=O)COc3ccc(Cl)cc3Cl)cc2)CC1 | 9.2µM* | ? | -30% | 0%
COc1ccc(Cl)cc1NC(=O)CN1CCC(NC(=O)C2CC2)CC1 | 9.2µM* | -7% | -1% | 3%
O=C(c1cc(COc2cccc(C(F)(F)F)c2)on1)N1CCC(c2ccccc2)CC1 | -3% | 13µM* | -19% | 0%
COC(=O)c1[nH]c2ccc(C)cc2c1NC(=O)CN1CCC(C)CC1 | 0% | ? | -18% | 0%
COC(=O)C(NC(=O)CCc1c(C)nc2c(c(C)nn2-c2ccccc2)c1C)C(C)C (stereo not drawn) | -12% | ? | 0% | 0%
Cc1cc(O)c(C(C)C)cc1C1(c2cc(C(C)C)c(O)cc2C)OC(=O)c2ccccc21 | 16µM* | ? | ? | -3%
COc1ccc(CC(=O)Nc2nc(C(C)(C)C)cs2)cc1 | -6% | 13µM* | ? | 2%
CCOC(=O)c1c(C)oc2nc(C)nc(NCc3ccccc3OC)c12 | . | -7% | -18% | 0%
Cc1ccc(Cn2ncc(Cl)c(Cl)c2=O)cc1 | ? | 17% | 1% | ?
COc1ccc(-n2c(-c3cccc(OC)c3)nc(=S)c3c2CCCC3)cc1 | -6% | 26µM* | -12% | 3%
SMILES | ELG1 DNA repair | Nrf2 block | A549 tox | Nrf2 ARE act
COCc1c(C(=O)Nc2ccc3nc(N4CCOCC4)sc3c2)oc2ccccc12 | 13µM* | ? | -1% | 9%
Cc1ccc(C(=O)N(C)Cc2ccc(N3CCOCC3)cc2)cc1S(=O)(=O)NCc1ccccc1 | 21µM* | ? | 2% | -1%
CCN(CC)S(=O)(=O)c1cccc(C(=O)Nc2ccc(S(=O)(=O)NC3=NCCCCC3)cc2)c1 | ? | ? | 0% | 4%
Cc1nn(C)c(C)c1NC(=O)CCCSc1nc(-c2ccco2)cc(C(F)(F)F)n1 | 26µM* | ? | -6% | 0%
O=c1c2ccccc2c(C=Nc2ccccc2O)c(O)n1-c1nccs1 | 16µM* | ? | -14% | 3%
COc1ccc(-c2nc(-c3ccccc3)nc(N3CCN(C)CC3)c2C#N)cc1 | 21µM* | -1% | -1% | -1%
CCN(CC)C(=O)Cn1cnc2sc(C(=O)N3CCN(Cc4ccc5c(c4)OCO5)CC3)c(C)c2c1=O | 8.2µM* | ? | 2% | -1%
NNS(=O)(=O)c1ccc(Cc2ncc(C(F)(F)F)cc2Cl)s1 | 1% | -4% | -6% | 0%
COc1ccc(-c2cn[nH]c2-c2ccc(OCc3ccccc3)cc2O)cc1 | 21µM* | -7% | 3% | 0%
O=C1N=C(N2CCN(c3ccccc3)CC2)S/C1=C\c1cn[nH]c1-c1ccccc1 | 4.6µM* | ? | -1% | 2%
COc1ccc(S(=O)(=O)N2CCN(c3cc(-c4ccccc4)nc4ncnn34)CC2)cc1 | 21µM* | . | -4% | 5%
CC(=O)Nc1cccc(-c2ccnc3c2CC(C)(C(=O)NCc2cccs2)O3)c1 (stereo not drawn) | . | . | . | 0%[9.22 µM]
COc1ccc2nc(/C(C#N)=C\c3ccc(Oc4ccc([N+](=O)[O-])cn4)cc3)[nH]c2c1 | -17% | -17% | -19% | 4%
CCc1cnc2c(c1SCC(=O)Nc1ccc(OC)c(OC)c1)c(=O)n(C)c(=O)n2C | . | . | -7% | -1%
C/C(=N/NC(=O)c1ccncc1)c1ccccc1 | ? | ? | -4% | 1%
O=C(Cn1nnc2c(cnn2-c2ccccc2)c1=O)NCc1cccs1 | 0% | -7% | ? | 0%
O=C(N/C(=C/C=C/c1ccccc1)C(=O)N1CCCCC1)c1ccc([N+](=O)[O-])cc1 | 23µM* | -7% | -15% | 0%
COc1ccc(-c2nc(NC(=O)c3ccc(OCC(=O)Nc4ccc(F)cc4)c(OC)c3)sc2C)cc1 | ? | 15µM* | ? | 0%
C[C@H](CO)N1C[C@H](C)[C@@H](CN(C)S(=O)(=O)c2cccc(C#N)c2)OCc2cn(nn2)CCCC1=O | . | . | . | -1%
Cc1ccc2oc(C(=O)N(Cc3sccc3C)C3CCS(=O)(=O)C3)c(C)c2c1 (stereo not drawn) | . | 23µM* | -15% | 6%
Cc1ccccc1C(=O)Nc1ccc(N2CCN(C(=O)c3ccco3)CC2)cc1 | -19% | ? | -1% | 0%
COc1ccc(N2CCN(C(=S)Nc3cccc(C)c3C)CC2)cc1 | -1% | 26µM* | ? | 0%
Cc1ccc(COc2cccc3c2CCN(Cc2ccc(F)cc2)C3=O)cc1 | ? | ? | 1% | 3%
CCCNC(=O)C1(C)CCCN(Cc2ccc3c(c2)OCO3)C1 (stereo not drawn) | . | . | . | -1%[9.22 µM]
Cc1cccc(-c2noc(-c3ccc(N4CCN(C)CC4)c([N+](=O)[O-])c3)n2)c1 | . | 21% | 11% | 1%
N=c1c2c(ccn1CCc1ccccc1)Oc1ccc3ccccc3c1C2c1ccccc1 (stereo not drawn) | . | 3.7µM* | 3.7µM* | .

Source: PubChem BioAssay
